Results as given in PubChem BioAssay AID504332 (National Center for Advancing Translational Sciences (NCATS), 2011).
Where “and” joins values, the source holds several entries; their conditions need not be identical. Equal values may be shown once. Out of some 350,000 compounds screened, about 31,000 (8.9%) were called active. A call without a number means that no potency is given here. Another 15% or so got no clear call; they are omitted. The call rests on the fitted dose curve; in most records, active means well fitted inhibition curve with a large enough effect; inconclusive means small, poorly fitted or top-dose-only effect; inactive means no such curve, though single readings can be large or run the other way. Many of the other results were omitted from the sample, so actives are more common in it than they were. Some compounds were tested as several samples or in several runs, with calls that do not always agree.
Further: nearly all actives have a fitted effect of over 75% in size.
Potency means the concentration at half of the fitted maximal effect.

What follows are compounds tested against Histone-lysine N-methyltransferase EHMT2 (Homo sapiens) (UniProt Q96KQ7) (assay: qHTS Assay for Inhibitors of Histone Lysine Methyltransferase G9a). Conditions: G9a H3K9 monomethylation, AlphaScreen, 2 h; series mostly up to 59 µM.
Histone-lysine N-methyltransferase EHMT2 (Homo sapiens), sequence (Q96KQ7 913-1193 limits assumed): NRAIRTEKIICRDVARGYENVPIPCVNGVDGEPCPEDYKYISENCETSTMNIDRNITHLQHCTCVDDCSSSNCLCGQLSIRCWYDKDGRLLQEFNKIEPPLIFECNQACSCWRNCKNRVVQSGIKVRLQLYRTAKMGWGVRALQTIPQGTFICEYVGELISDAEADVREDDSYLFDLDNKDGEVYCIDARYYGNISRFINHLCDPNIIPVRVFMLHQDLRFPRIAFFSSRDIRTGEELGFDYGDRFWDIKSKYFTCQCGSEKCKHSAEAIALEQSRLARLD
Summary of the method: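 Signal arises when biotinylated H3K9 peptide, once monomethylated, bridges streptavidin donor and antibody-captured acceptor beads. Enzyme at 20 nM was preincubated 15 min with test compounds; peptide 500 nM and SAM 20 uM then reacted for 2 h.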
`N#Cc1cccc(NC(=O)C2CCCN(C(=O)c3ccc(Cl)cc3)C2)c1` (configuration not stated) was tested, and the activity, negative = inhibition was 10.9% [at 12.7 µM] (inactive).
With `Cc1ccc(N2C(=O)C3C4C=CC(CC4)C3C2=O)cc1Br` (configuration not stated) the activity, negative = inhibition was -6.84% [at 0.501 µM] (inactive).
With `Cn1c(C(=O)N2CCC(C(=O)N3CCN(c4ccccc4)CC3)CC2)cc2sccc21` the Potency was “inactive”.
In the case of `CC(C)c1nc(CNC(=O)CC2C(=O)NCCN2Cc2ccoc2)cs1` (configuration not stated), the activity, negative = inhibition is reported as -29.4% [at 102 µM] (inactive).
For `CCC(=C/c1sc2ccc3ccccc3c2[n+]1C)/C=C1\Sc2ccc3ccccc3c2N1C`, the Potency was 3.16 µM (active).
`COc1ccc(C(=O)COC(=O)CCCC(=O)Nc2cc(C(F)(F)F)ccc2Cl)cc1` was tested, and the Potency was “inactive”.
`Cn1nccc1C(=O)NC1CCCc2c1cnn2-c1ccc(F)cc1F` (configuration not stated) was tested, and the Potency was 79.4 µM (active).
For `CC(C)C(=O)NCC(c1cccs1)S(=O)(=O)c1ccc(F)cc1` (configuration not stated), the Potency was “inactive”.
For `Cc1cc2c(cc1C)[n+](C)cn2CC(O)COCC1CC=CCC1` (configuration not stated), the Potency was 39.8 µM (active).
In the case of `O=C(Nc1ccccc1)N1CCN(Cc2ccccc2)CC1`, the Potency is reported as 2 µM (active).
In the case of `CC(=O)N1c2ccc(S(=O)(=O)N3CCCC(C(=O)NCc4ccc(Cl)cc4)C3)cc2CC1C` (configuration not stated), the Potency is reported as “inactive”.
`O=C(CSc1nc2ccccc2c(=O)n1-c1ccc(F)cc1)NC1CC1` was tested, and the activity, negative = inhibition was 7.18% [at 0.501 µM] (inactive).
In the case of `CC(C)c1ccc(NC(=O)Cn2ncc3ccccc32)cc1`, the Potency is reported as “inactive”.
For `CN1C/C(=C/c2cccs2)C(=O)/C(=C\c2cccs2)C1`, the activity, negative = inhibition was 1.72% [at 12.7 µM] (inactive).
For `CCC(=O)Nc1nnc(S(=O)(=O)N(CC(C)C)c2ccccc2)s1`, the Potency was “inactive”.
For `O=C(NCc1ccccc1Cl)c1ccc2c(=O)n(CC3CCCO3)c(=S)[nH]c2c1` (configuration not stated), the Potency was “inactive”.
In the case of `Cc1ccc(C)c(-n2ccnc2SCC(N)=O)c1`, the activity, negative = inhibition is reported as 23.6% [at 12.7 µM] (inactive).
With `Cn1c(Nc2ccccc2)cc(=O)n(C)c1=O` the activity, negative = inhibition was 61.9% [at 102 µM] (inactive).
In the case of `Cc1cc(OC(C)C(=O)NC2CC(C)(C)NC(C)(C)C2)c2c(C)cc(=O)oc2c1` (configuration not stated), the activity, negative = inhibition is reported as 15.6% [at 102 µM] (inactive).
In the case of `Cc1csc(SCC(=O)Nc2sccc2C#N)n1`, the Potency is reported as “inactive”.
For `CCOC(=O)c1cccc(NC(=O)C2CCN(c3ncnc4c3nc3n4CCCCC3)CC2)c1`, the Potency was “inactive”.
For `O=C(Nc1cc2c3c(c1)CC(=O)N3CCC2)c1ccccc1F`, the Potency was “inactive”.
With `N#C/C=C\Oc1ccc(Cl)cc1N` the Potency was 44.7 µM (active).
With `CC(C)Cn1c(N)c(C(=O)COC(=O)C2CCCN2C(=O)c2cccs2)c(=O)n(C)c1=O` (configuration not stated) the Potency was “inactive”.
For `COc1ccc(OC)c(CCNC(=O)c2nn(C)c3c2CS(=O)(=O)c2ccccc2-3)c1`, the Potency was “inactive”.
`Cn1c(=O)c2c(nc(NCCc3ccccc3)n2Cc2ccccc2Br)n(C)c1=O` was tested, and the Potency was “inactive”.
In the case of `CCOc1ccc(S(=O)(=O)Nc2cccc(C(=O)NCC3(N4CCCCC4)CCCCC3)c2)cc1`, the activity, negative = inhibition is reported as 19.1% [at 0.501 µM] (inactive).
In the case of `COc1ccccc1S(=O)(=O)NCc1ccc(C(=O)N(C)Cc2ccc(F)cc2)cc1`, the activity, negative = inhibition is reported as 6.01% [at 2.33 µM] (inactive).
`CC(=O)N1CCN(c2ccccc2NC(=S)NC(=O)c2cc3ccccc3o2)CC1` was tested, and the Potency was “inactive”.
With `O=C(NC(=S)Nc1cccc2c(O)cccc12)c1cccc(Br)c1` the Potency was 50.1 µM (active).
For `O=C(O)CCC(=O)Nc1ccc(N2CCOCC2)cc1`, the Potency was “inactive”.
For `CCN(CC)CCNc1ncnc2c1cnn2-c1cc(Cl)ccc1C`, the Potency was “inactive”.
`O=C(c1cccs1)N1CCN(Cc2ccc3c(c2)OCO3)CC1` was tested, and the Potency was 56.2 µM (active).
`Cc1ccc(OCC(=O)NC(C)c2ccccc2)cc1C` (configuration not stated) was tested, and the Potency was “inactive”.
In the case of `CCOC(=O)C1CCN(c2ncnc3c2c(-c2ccccc2)cn3-c2cccc(C)c2)CC1`, the Potency is reported as “inactive”.
`Cc1ccc(-c2nc(CS(=O)CC(=O)NC3CCCC3)c(C)o2)cc1` (configuration not stated) was tested, and the Potency was 70.8 µM (active).
With `COC(=O)CN1C(=O)C(C)(C)Oc2ccc(C(=O)Nc3cccc(OC)c3)cc21` the Potency was “inactive”.
With `O=C(NN=C1CCC(=NNC(=O)c2cccnc2)CC1)c1cccnc1` the Potency was 17.8 µM (active).
`CCOC(=O)N1CCN(Cc2nc3cc(NC(C)=O)ccc3n2C)CC1` was tested, and the Potency was “inactive”.
In the case of `COc1ccc(/C=C(\NC(=O)c2ccccc2)C(=O)NCCN2CCOCC2)cc1OC`, the Potency is reported as “inactive”.
With `O=Cc1c(Nc2ccccc2Cl)nc2ccccn2c1=O` the activity, negative = inhibition was 5.69% [at 0.501 µM] (inactive).
`CCOc1ccc2nc(N3CCCC(C(=O)Nc4cc(C)ccc4C)C3)sc2c1` (configuration not stated) was tested, and the Potency was “inactive”.
For `Cc1cccc(CSc2nnc(C)c(=O)n2N)c1`, the Potency was “inactive”.
`c1ccc(Nc2n[nH]nc2-c2ccccc2)cc1` was tested, and the Potency was “inactive”.
`CC1=CC(C)(C)Nc2ccc(OC(=O)C(Cc3ccccc3)N3C(=O)C4CCCCC4C3=O)cc21` (configuration not stated) was tested, and the Potency was 50.1 µM (active).
With `O=C(/C=C/c1c(F)cccc1Cl)Nc1nn[nH]n1` the Potency was 39.8 µM (active).
For `O=C(OCCN=C1NS(=O)(=O)c2ccccc21)c1cccc([N+](=O)[O-])c1`, the Potency was “inactive”.
For `CO/N=C(\C(=O)N[C@@H]1C(=O)N2C(C(=O)O)=C(COC(C)=O)CS[C@H]12)c1csc(N)n1` (stereo in doubt), the Potency was “inactive and 44.7 µM (active)”.
In the case of `O=C(Nc1ccccc1)O/N=C1\CCCCC1c1ccc([N+](=O)[O-])cc1[N+](=O)[O-]` (configuration not stated), the activity, negative = inhibition is reported as 8.25% [at 102 µM] (inactive).
With `Cc1cc(C(=O)OCC(=O)N2c3ccccc3NC(=O)C2(C)C)c(C)n1-c1ccccc1` the Potency was “inactive”.
In the case of `CCOc1cc(CNC(=O)c2sc3ncnc(N(C)C4CCCCC4)c3c2C)ccc1OC`, the Potency is reported as “inactive”.
With `CN1C2CCC1CC(NC(=O)c1ccc([N+](=O)[O-])cc1)C2` (configuration not stated) the Potency was “inactive”.
In the case of `Cc1cccc(N2CCN(C(=O)c3cccc(N4C(=O)C5C6C=CC(C6)C5C4=O)c3)CC2)c1C` (configuration not stated), the Potency is reported as “inactive”.
With `Cc1ccc(Cn2ccc(NC(=O)C3C4CCC(C4)C3C(=O)O)n2)cc1` (configuration not stated) the Potency was 56.2 µM (active).
`CCc1cc(=O)oc2c(C)c(OCC(=O)NCCN3CCOCC3)ccc12` was tested, and the Potency was “inactive”.
With `COc1cc(C(=O)N2CCN(c3ccc(Nc4ccc(C)cc4)nn3)CC2)cc(OC)c1OC` the Potency was “inactive”.
In the case of `FC(F)(F)c1ccc2c3n(nc2c1)CCN=C3c1ccc(Cl)cc1`, the activity, negative = inhibition is reported as 23% [at 2.33 µM] (inactive).
With `Cn1c(SCC(=O)N2CCCCC2)nc2c(c1=O)SCC2` the Potency was “inactive”.
For `Cc1ccc(Nc2cc(C)nc3c(C)ccc([N+](=O)[O-])c23)cc1`, the Potency was 11.2 µM (active).
For `CCCCN1CC(c2nc3ccccc3n2CCCCOc2ccc(C)cc2C)CC1=O` (configuration not stated), the Potency was “inactive”.
`CCc1ccc2nc(N(CCCN(C)C)C(=O)c3ccc4c(c3)OCCO4)sc2c1` was tested, and the Potency was “inactive”.
For `CC(C)c1ccc(C2CC(=O)N3CN(C4CCCCC4)CSC3=C2C#N)cc1` (configuration not stated), the Potency was 2.24 µM (active).
In the case of `O=C(CSc1ncc(CO)n1Cc1ccc(Cl)cc1)NCc1ccc(F)cc1`, the Potency is reported as “inactive”.
For `CCOC(=O)c1cccc(NC(=O)CCc2nnc3ccc(N4CCOCC4)nn23)c1`, the activity, negative = inhibition was 21.6% [at 102 µM] (inactive).
`O=C(CN1CCN(Cc2ccc(Cl)cc2)C1=O)NCc1ccc(F)cc1` was tested, and the Potency was “inactive”.
In the case of `Cc1cccc(CSc2nnc(NC(=O)CSc3nnc(C)s3)s2)c1`, the Potency is reported as “inactive”.
`c1ccc(-n2ncc(-c3nn[nH]n3)n2)cc1` was tested, and the Potency was 50.1 µM (active).
In the case of `CCOC(=O)c1ccc(NC(=O)CSc2nc3c([nH]c4ccccc43)c(=O)n2C)cc1`, the Potency is reported as “inactive”.
`C=CCC1=C/C(=C\c2c(N)n3nc(CC(=O)N4CCOCC4)sc3nc2=O)C=C(OC)C1=O` was tested, and the Potency was “inactive”.
In the case of `O=C(Cn1cc(SCc2ccccc2)c2ccccc21)N1CCCCC1`, the Potency is reported as “inactive”.
For `COC(=O)c1ccc(NC(=S)Nc2cccc(C)n2)cc1`, the activity, negative = inhibition was -9.29% [at 12.7 µM] (inactive).
For `COc1cccc(CNS(=O)(=O)c2ccc3c(c2)CC(C)N3C(C)=O)c1` (configuration not stated), the Potency was “inactive”.
In the case of `Cc1cccc(C(=O)NNC(=O)c2cccc([N+](=O)[O-])c2)c1`, the Potency is reported as “inactive”.
In the case of `CCOc1cccc(-c2nnc(SCC(=O)NC3CC3)n2C)c1`, the Potency is reported as “inactive”.
`C=CCOc1ccc(/C=N/NC(=O)C(C)Sc2ccccn2)cc1OCC` (configuration not stated) was tested, and the Potency was “inactive”.
In the case of `COc1ccc(-c2cc(C(=O)NCCCN3CCOCC3)no2)cc1`, the Potency is reported as “inactive”.
`C#CCOc1ccccc1/C=C1/C(=O)ON=C1C` was tested, and the Potency was “inactive”.
With `COc1ccccc1NC(=O)CSC1=Nc2ccccc2C2=NC(CC(=O)NCc3cccs3)C(=O)N12` (configuration not stated) the Potency was “inactive”.
`CCc1nn(CC(=O)Nc2cc(C)cc(C)c2)c(=O)c2cc3sccc3n12` was tested, and the Potency was “inactive”.
`Cn1c2ccc(F)cc2c2nnc(NN)nc21` was tested, and the Potency was 39.8 µM (active).
With `COC(=O)c1cc(C(=O)NC(C)C2CC3CCC2C3)cc([N+](=O)[O-])c1` (configuration not stated) the activity, negative = inhibition was -43.7% [at 102 µM] (inactive).
`CC(=O)N1CCOc2ccc(S(=O)(=O)N3CCN(c4cccc(C(F)(F)F)c4)CC3)cc21` was tested, and the Potency was “inactive”.
`CC(C)[C@@H]1NC(=O)c2cc([N+](=O)[O-])cc(I)c2NCCC[C@@H](C(=O)NC(CC(=O)O)C(N)=O)NC(=O)[C@H](CO)NC1=O` (some centres not stated) was tested, and the activity, negative = inhibition was -1.59% [at 102 µM] (inactive).
For `CCOC(=O)CSC1=C(C#N)C(c2ccco2)C(C(=O)OCc2ccccc2)=C(C)N1` (configuration not stated), the Potency was “inactive”.
`CC(=O)O[C@H]1CC[C@@]2(C)[C@@H](CC[C@@H]3[C@@H]2CC[C@]2(C)[C@@H](C(C)(C)O)C[C@@H]32)C1` was tested, and the activity, negative = inhibition was -7.36% [at 2.33 µM] (inactive).
For `O=C(CSc1ccc(-c2ccccn2)nn1)Nc1ccccc1`, the Potency was “inactive”.
In the case of `COc1cccc(/C=C/C(=O)OCC(=O)N2CCN(c3ccccc3)CC2)c1`, the activity, negative = inhibition is reported as -4.22% [at 12.7 µM] (inactive).
In the case of `CCc1ccc(-n2nnc(-c3nc(-c4ccccc4)no3)c2C)cc1`, the Potency is reported as “inactive”.
For `CCc1ccc(OCC2c3cc(OC)c(OC)cc3CCN2C(C)=O)cc1` (configuration not stated), the Potency was “inactive”.
`CC(=O)Nc1ccc(NC(=O)CSc2nnc(COc3ccccc3C)n2CC2CCCO2)cc1` (configuration not stated) was tested, and the activity, negative = inhibition was 7.69% [at 102 µM] (inactive).
For `CCc1cccc(C)c1Nc1c(-c2ccc(N(C)C)cc2)nc2ncccn12`, the Potency was 8.91 µM (active).
With `Cc1ccc(-n2ncc3c(=O)n(Cc4cccc(C(F)(F)F)c4)cnc32)cc1C` the Potency was “inactive”.
